# Data reported in PubChem BioAssay.
# Several values for one entry are separate records, joined by “and”; a condition that tells them apart may be missing. Identical values can stand only once. Results filed as inconclusive are left out. Activity calls are given as the source filed them. Cut-off read from the data, not from the text of the source, unless noted: active = inhibition above about 80%; inactive = the rest.
# Legend:
# [1] = viability loss in pontine glioma line – cell-based, SU-DIPG-XIII, MIPE4.0, CellTiter-Glo, qHTS, dose response (AID 1347061; cut-off not given, nearly all actives have AC50 up to about 37 µM;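 note: cells exposed to compound for 48 hours before readout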); settings: CellTiter-Glo ATP luminescence
# [2] = viability loss in pontine glioma line – cell-based, JHH-DIPG-1, MIPE4.0, CellTiter-Glo, qHTS, dose response (AID 1347062; cut-off not given, nearly all actives have AC50 up to about 27 µM;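 for AC50: cells exposed to compound for two days before readout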); settings: JHH-DIPG-1 viability, CellTiter-Glo ATP luminescence
# [3] = viability loss in pontine glioma line – cell-based, SU-DIPG-IV, MIPE4.0, CellTiter-Glo, qHTS, dose response (AID 1347063; cut-off not given, nearly all actives have AC50 up to about 30 µM;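 note: compound exposure lasted 48 hours before the viability readout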); settings: CellTiter-Glo ATP luminescence
# [4] = viability loss in pontine glioma line – cell-based, SU-DIPG-XIII, MIPE5.0, CellTiter-Glo, qHTS, dose response (AID 1347064; cut-off not given, nearly all actives have AC50 up to about 23 µM;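 note: cells exposed to compound for 48 hours before the viability read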); settings: CellTiter-Glo ATP luminescence
# [5] = viability loss in pontine glioma line – cell-based, SU-DIPG-XXV, MIPE5.0, CellTiter-Glo, qHTS, dose response (AID 1347065; cut-off not given, nearly all actives have AC50 up to about 26 µM;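 note: cells exposed to compound for 48 hours before ATP readout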); settings: CellTiter-Glo ATP luminescence
# [6] = growth inhibition of DIPG cells – cell-based, MIPE4.0 library, CellTiter-Glo luminescence, qHTS (AID 1347066; cut-off not given, nearly all actives have AC50 up to about 30 µM;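 note: cells exposed to compound for 48 hours before readout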); settings: SU-DIPG-VI viability, CellTiter-Glo ATP luminescence
# [7] = JHH-DIPG-1 glioma cell viability, MIPE5.0 library, CellTiter-Glo luminescence, qHTS (AID 1347067; cut-off not given, nearly all actives have AC50 up to about 26 µM;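 note: cells exposed to compound for 48 hours before readout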); settings: JHH-DIPG-1 glioma viability, CellTiter-Glo ATP luminescence
# [8] = growth inhibition of DIPG cells – cell-based, MIPE5.0 library, qHTS (AID 1347068; cut-off not given, nearly all actives have IC50 up to about 30 µM;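 note: cells exposed to compound for 48 hours before viability readout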); settings: SU-DIPG-XXV viability
# [9] = viability loss with induced miR-34 in A549 – imaging, A549 dox-inducible miR-34, nuclei and caspase counts, primary screen (AID 1347080;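 active = compounds whose cell count with miR-34 switched on is under 0.7 times the count with it off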); settings: A549 miR-34 inducible, Hoechst nuclei count, 48 h
# [10] = compounds altering HSF1 focus formation in cells – imaging, Selleck Cancer Library (AID 1347162; in the data active = plate-normalised HSF1 focus index below about 0.46); settings: human cells, HSF1 nuclear foci imaging, at 10 µM; SSMD: measured here: HSF1 foci SSMD mean; cell count: measured here: cell number; plate-normalised HSF1 focus index: stronger effect = lower value
# [11] = MELAS cybrid and Rieske KO viability enhancers – cell-based, MELAS cybrids, Rieske KO mouse fibroblasts, CellTiter-Glo, primary screen (AID 1508586;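 active = mean z-score across replicates of 1.96 or higher in either the MELAS or the Rieske mutant cell line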;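 note: z relative to plate mean and SD of compound and empty wells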); settings: low glucose
# [12] = growth inhibition, single agent or in combination, cell-based, chromothripsis tumors, cisplatin or BGB combos (AID 1671449); settings: LFS_MB_P medulloblastoma cells;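 note: cells exposed for 96 hours; 0% = vehicle DMSO and 100% = killing by high DMSO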
# [13] = growth inhibition, single agent and combos, cell-based, chromothripsis tumors, cisplatin or BGB combos (AID 1671450); settings: HDN33 neuroblastoma cells, stronger effect = higher value;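 note: cells exposed to compound for four days; 0% = vehicle DMSO and 100% = cell killing by high DMSO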
# [14] = growth inhibition, single agents and combos, ICB984, cell-based, cisplatin or BGB combos, synergistic combos for chromothripsis tumors (AID 1671451; call rule not given here;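 note: cells exposed for 96 hours before readout; 0% = vehicle DMSO and 100% = killing by high DMSO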); settings: ICB984 medulloblastoma cells, drug combinations, stronger effect = higher value
# [15] = growth inhibition, single agents and combos, HTB85, cell-based, BGB or cisplatin IC20 combos, synergistic combos for chromothripsis tumors (AID 1671453); settings: HTB85 osteosarcoma cells, drug combinations, stronger effect = higher value;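 note: cells exposed for 96 hours before readout; 0% = vehicle DMSO and 100% = high DMSO killing control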
# [16] = growth inhibition, MDA-MB-436, cell-based, BGB or cisplatin combos, synergistic combos for chromothripsis tumors (AID 1671458; call rule not given here;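 note: cells exposed for 96 hours; 0% = vehicle DMSO and 100% = killing by high DMSO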); settings: MDA-MB-436 breast carcinoma growth inhibition, drug combinations, stronger effect = higher value
# [17] = BT084 cell growth, single and combined drugs, ICGC_MB145, cisplatin and BGB IC40 combos (AID 1671461); settings: BT084 medulloblastoma cells, drug combinations, stronger effect = higher value;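 note: cells exposed to drugs for 96 hours; 0% = vehicle DMSO and 100% = high DMSO full killing control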
# [18] = RCMB18 cell growth, single agent and combined, cisplatin and BGB IC40 combos (AID 1671462); settings: RCMB18 medulloblastoma cells, stronger effect = higher value;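 note: cells exposed to compound for four days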
# [19] = CRL1545 cell growth, single agent and combined, cisplatin and BGB IC20 combos (AID 1671464); settings: CRL1545 osteosarcoma cells, stronger effect = higher value;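 note: cells exposed to compound for 96 hours before readout; 0% = vehicle DMSO and 100% = high DMSO killing control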
# [20] = measured here: with BGB IC20 combination, at 0.5 µM
# [21] = measured here: with cisplatin IC20 combination, at 0.5 µM
smiles,measurement,setting,value
O=C1c2c(O)cc(O)cc2O[C@H](c2cc(O)c(O)c(O)c2)[C@H]1O,outcome,[1],inactive
same,outcome,[2],inactive
same,outcome,[3],inactive
Nc1ccccc1NC(=O)c1ccc(CNC(=O)OCc2cccnc2)cc1,AC50,[1],14.8 µM (active)
same,AC50,[2],4.69 µM (active)
same,AC50,[3],1.32 µM (active)
same,AC50,[4],3.32 µM (active)
same,AC50,[5],2.35 µM (active)
same,AC50,[6],3.72 µM (active)
same,AC50,[7],2.95 µM (active)
same,IC50,[8],5.25 µM (active)
same,fold change,"[9]; stronger effect = lower value, cell number ratio, induced over uninduced",0.935 (inactive) and 1.04 (inactive)
same,fold change,[9]; measured here: relative caspase fold change +Dox/-Dox,1.69 and 0.81
same,cell count,"[9]; measured here: total cells with miR-34 induction, stronger effect = lower value",3300 and 2250
same,cell count,[9]; measured here: total cells without miR-34 induction,3530 and 2180
same,SSMD,[10],2.19
same,cell count,[10],6960
same,plate-normalised HSF1 focus index,[10],1.11 (inactive)
same,z-score,"[11]; MELAS cybrid survival, CellTiter-Glo 48 h, stronger effect = higher value",-0.681 (inactive)
same,z-score,"[11]; Rieske KO mouse fibroblast survival, CellTiter-Glo 72 h",-1.12
same,inhibition,"[12]; at 0.5 µM, stronger effect = higher value",20.5% (inactive) and 31.3% (inactive)
same,inhibition,"[12]; measured here: combination with BGB IC20, at 0.005 µM",9.17% and -14%
same,inhibition,"[12]; measured here: combination with BGB IC40, at 0.005 µM",-20.6% and -27.1%
same,inhibition,"[12]; measured here: combination with BGB IC40, at 0.05 µM",-4.42% and -24.6%
same,inhibition,"[12]; measured here: combination with cisplatin, at 0.5 µM, stronger effect = higher value",46.4% and 85.2%
same,inhibition,"[12]; measured here: combination with cisplatin, at 5 µM, stronger effect = higher value",118% and 115%
same,inhibition,"[13]; BGB combo, at 5 µM",97.1% and 92.4%
same,inhibition,[13]; at 0.5 µM,44% (inactive) and 41% (inactive)
same,inhibition,"[13]; cisplatin combo, at 5 µM",99.7% and 97%
same,inhibition,[13]; [20],39.9% and 34.6%
same,inhibition,[13]; [21],48.7% and 57.6%
same,inhibition,"[13]; single agent, at 5 µM",99.3% and 93.9%
same,inhibition,"[14]; BGB IC20 combo, at 0.005 µM",36.5% and 11%
same,inhibition,"[14]; BGB IC40 combo, at 0.005 µM",24.4% and 20.7%
same,inhibition,"[14]; BGB IC40 combo, at 0.05 µM",97.8% and 93%
same,inhibition,[14]; at 0.5 µM,-31.6% (inactive) and -19.6% (inactive)
same,inhibition,"[14]; cisplatin combo, at 0.05 µM",97.7% and 92.8%
same,inhibition,"[14]; cisplatin combo, at 0.5 µM",-49.4% and -14.7%
same,inhibition,"[14]; cisplatin combo, at 5 µM",10.2% and -21.6%
same,inhibition,"[14]; measured here: 5 uM single agent, at 5 µM",20% and -23%
same,inhibition,[15]; at 0.5 µM,57.3% (inactive) and 32.6% (inactive)
same,inhibition,"[15]; measured here: with BGB IC20, at 0.5 µM",48% and 25.2%
same,inhibition,"[15]; measured here: with BGB IC20, at 5 µM",97.7% and 98.3%
same,inhibition,"[15]; measured here: with cisplatin IC20, at 0.5 µM",80.3% and 42.5%
same,inhibition,"[15]; measured here: with cisplatin IC20, at 5 µM",99.8% and 98.9%
same,inhibition,"[15]; single agent, at 5 µM",99.3% and 97.6%
same,inhibition,[16]; at 0.5 µM,18.4% (inactive) and 2.92% (inactive)
same,inhibition,"[16]; measured here: BGB combination, at 0.5 µM",16.3% and -2.7%
same,inhibition,"[16]; measured here: BGB combination, at 5 µM",55.1% and 44.4%
same,inhibition,"[16]; measured here: cisplatin combination, at 0.5 µM",15.5% and -5.2%
same,inhibition,"[16]; measured here: cisplatin combination, at 5 µM",49.1% and 36.5%
same,inhibition,[17]; at 0.5 µM,46.5% (inactive) and 28.3% (inactive)
same,inhibition,"[17]; cisplatin combination, at 0.5 µM",67% and 52.4%
same,inhibition,"[17]; cisplatin combination, at 5 µM",97.3% and 96.5%
same,inhibition,"[17]; measured here: BGB IC40 combination 0.05 uM, at 0.05 µM",51.3% and 7.15%
same,inhibition,"[17]; single agent, at 5 µM",87.5% and 72.2%
same,inhibition,[18]; at 0.5 µM,49.1% (inactive) and 37.1% (inactive)
same,inhibition,"[18]; cisplatin combo, at 5 µM",94.3% and 95%
same,inhibition,"[18]; measured here: BGB IC40 combination, at 0.05 µM",11.6% and 4.4%
same,inhibition,"[18]; measured here: combination with cisplatin, at 0.5 µM",71.2% and 58%
same,inhibition,"[18]; single agent, at 5 µM",95.5% and 86.6%
same,inhibition,[19]; at 0.5 µM,74.5% (inactive) and 39.4% (inactive)
same,inhibition,[19]; [20],71.4% and 25.4%
same,inhibition,[19]; [21],76.1% and 45.2%
same,inhibition,"[19]; single agent, at 0.05 µM",28.6% and -12.8%
same,inhibition,"[19]; single agent, at 5 µM",73.7% and 44.8%
